What was measured:
Assay in all cases: SPOT peptide array binding signal intensity (averaged, normalized) (arbitrary units (background-subtracted, floor 0; scale differs between SH3 domains)); higher = stronger binding of the SH3 domain to the peptide
AgAbp1 = target: AgAbp1
Outline: (§1)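 Peptides were synthetic 15-mers on cellulose membranes, with every cysteine replaced by serine. They were incubated overnight at 4°C with GST-SH3 domains from four yeast species at 10 μg/ml in TBS-based blocking buffer. Binding signal, the replicate-averaged normalized and background-subtracted spot intensity, is in arbitrary units that differ between domains.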

AgBbc1 = target: AgBbc1
Outline: as §1

AgBem1-D1 = target: AgBem1-D1
Outline: as §1

AgBzz1-D1 = target: AgBzz1-D1
Outline: as §1

AgBzz1-D2 = target: AgBzz1-D2
Outline: as §1

AgCyk3 = target: AgCyk3
Outline: as §1

AgFus1 = target: AgFus1
Outline: as §1

AgHof1 = target: AgHof1
Outline: as §1

AgHse1 = target: AgHse1
Outline: as §1

AgLsb1 = target: AgLsb1
Outline: as §1

AgLsb4 = target: AgLsb4
Outline: as §1

AgMyo5 = target: AgMyo5
Outline: as §1

AgNbp2 = target: AgNbp2
Outline: as §1

AgRvs167 = target: AgRvs167
Outline: as §1

AgSho1 = target: AgSho1
Outline: as §1

AgSla1-D1-D2 = target: AgSla1-D1-D2
Outline: as §1

AgSla1-D3 = target: AgSla1-D3
Outline: as §1

CaAbp1-D1 = target: CaAbp1-D1
Outline: as §1

CaAbp1-D2 = target: CaAbp1-D2
Outline: as §1

CaBbc1 = target: CaBbc1
Outline: as §1

CaBem1-D1 = target: CaBem1-D1
Outline: as §1

CaBzz1-D1 = target: CaBzz1-D1
Outline: as §1

CaBzz1-D2 = target: CaBzz1-D2
Outline: as §1

CaCyk3 = target: CaCyk3
Outline: as §1

CaFus1 = target: CaFus1
Outline: as §1

CaHof1 = target: CaHof1
Outline: as §1

CaHse1 = target: CaHse1
Outline: as §1

CaLsb1 = target: CaLsb1
Outline: as §1

CaLsb4 = target: CaLsb4
Outline: as §1

CaMyo5 = target: CaMyo5
Outline: as §1

CaNbp2 = target: CaNbp2
Outline: as §1

CaRvs167 = target: CaRvs167
Outline: as §1

CaRvs167-3 = target: CaRvs167-3
Outline: as §1

CaSho1 = target: CaSho1
Outline: as §1

CaSla1-D1-D2 = target: CaSla1-D1-D2
Outline: as §1

CaSla1-D3 = target: CaSla1-D3
Outline: as §1

ScAbp1 = target: ScAbp1
Outline: as §1

ScBbc1 = target: ScBbc1
Outline: as §1

ScBem1-D1 = target: ScBem1-D1
Outline: as §1

ScBzz1-D1 = target: ScBzz1-D1
Outline: as §1

ScBzz1-D2 = target: ScBzz1-D2
Outline: as §1

ScCyk3 = target: ScCyk3
Outline: as §1

ScFus1 = target: ScFus1
Outline: as §1

ScHof1 = target: ScHof1
Outline: as §1

ScHse1 = target: ScHse1
Outline: as §1

ScLsb1 = target: ScLsb1
Outline: as §1

ScLsb2 = target: ScLsb2
Outline: as §1

ScLsb3 = target: ScLsb3
Outline: as §1

ScLsb4 = target: ScLsb4
Outline: as §1

ScMyo3 = target: ScMyo3
Outline: as §1

ScMyo5 = target: ScMyo5
Outline: as §1

ScNbp2 = target: ScNbp2
Outline: as §1

ScPex13 = target: ScPex13
Outline: as §1

ScRvs167 = target: ScRvs167
Outline: as §1

ScSho1 = target: ScSho1
Outline: as §1

ScSla1-D1-D2 = target: ScSla1-D1-D2
Outline: as §1

ScSla1-D3 = target: ScSla1-D3
Outline: as §1

SpAbp1-D1 = target: SpAbp1-D1
Outline: as §1

SpBbc1 = target: SpBbc1
Outline: as §1

SpBzz1-D1 = target: SpBzz1-D1
Outline: as §1

SpBzz1-D2 = target: SpBzz1-D2
Outline: as §1

SpCyk3 = target: SpCyk3
Outline: as §1

SpHof1 = target: SpHof1
Outline: as §1

SpHof1-2 = target: SpHof1-2
Outline: as §1

SpHof1-3 = target: SpHof1-3
Outline: as §1

SpHse1 = target: SpHse1
Outline: as §1

SpLsb1 = target: SpLsb1
Outline: as §1

SpLsb4 = target: SpLsb4
Outline: as §1

SpMyo1 = target: SpMyo1
Outline: as §1

SpNbp2 = target: SpNbp2
Outline: as §1

SpPex13 = target: SpPex13
Outline: as §1

SpRvs167 = target: SpRvs167
Outline: as §1

SpSla1-D1-D2 = target: SpSla1-D1-D2
Outline: as §1

SpSla1-D3 = target: SpSla1-D3
Outline: as §1

B1: unnamed (peptide)
chain: TKHKAPPPPPPTAET
- SPOT peptide array binding signal intensity (AgAbp1): 1
- SPOT peptide array binding signal intensity (AgBbc1): ≤ 0
- SPOT peptide array binding signal intensity (AgBem1-D1): ≤ 0
- SPOT peptide array binding signal intensity (AgBzz1-D1): 2000
- SPOT peptide array binding signal intensity (AgBzz1-D2): 338
- SPOT peptide array binding signal intensity (AgCyk3): ≤ 0
- SPOT peptide array binding signal intensity (AgFus1): ≤ 0
- SPOT peptide array binding signal intensity (AgHof1): ≤ 0
- SPOT peptide array binding signal intensity (AgHse1): 4
- SPOT peptide array binding signal intensity (AgLsb1): ≤ 0
- SPOT peptide array binding signal intensity (AgLsb4): ≤ 0
- SPOT peptide array binding signal intensity (AgMyo5): 21.8
- SPOT peptide array binding signal intensity (AgNbp2): 39.5
- SPOT peptide array binding signal intensity (AgRvs167): 4
- SPOT peptide array binding signal intensity (AgSho1): ≤ 0
- SPOT peptide array binding signal intensity (AgSla1-D1-D2): 3
- SPOT peptide array binding signal intensity (AgSla1-D3): 774
- SPOT peptide array binding signal intensity (CaAbp1-D1): 12
- SPOT peptide array binding signal intensity (CaAbp1-D2): ≤ 0
- SPOT peptide array binding signal intensity (CaBbc1): ≤ 0
- SPOT peptide array binding signal intensity (CaBem1-D1): 42.5
- SPOT peptide array binding signal intensity (CaBzz1-D1): 4620
- SPOT peptide array binding signal intensity (CaBzz1-D2): 3490
- SPOT peptide array binding signal intensity (CaCyk3): 1
- SPOT peptide array binding signal intensity (CaFus1): 4.5
- SPOT peptide array binding signal intensity (CaHof1): 1
- SPOT peptide array binding signal intensity (CaHse1): 5.5
- SPOT peptide array binding signal intensity (CaLsb1): ≤ 0
- SPOT peptide array binding signal intensity (CaLsb4): ≤ 0
- SPOT peptide array binding signal intensity (CaMyo5): 0.25
- SPOT peptide array binding signal intensity (CaNbp2): ≤ 0
- SPOT peptide array binding signal intensity (CaRvs167): ≤ 0
- SPOT peptide array binding signal intensity (CaRvs167-3): 4
- SPOT peptide array binding signal intensity (CaSho1): ≤ 0
- SPOT peptide array binding signal intensity (CaSla1-D1-D2): 6.5
- SPOT peptide array binding signal intensity (CaSla1-D3): ≤ 0
- SPOT peptide array binding signal intensity (ScAbp1): 1.5
- SPOT peptide array binding signal intensity (ScBbc1): ≤ 0
- SPOT peptide array binding signal intensity (ScBem1-D1): 3
- SPOT peptide array binding signal intensity (ScBzz1-D1): 5910
- SPOT peptide array binding signal intensity (ScBzz1-D2): 5
- SPOT peptide array binding signal intensity (ScCyk3): ≤ 0
- SPOT peptide array binding signal intensity (ScFus1): 18
- SPOT peptide array binding signal intensity (ScHof1): ≤ 0
- SPOT peptide array binding signal intensity (ScHse1): ≤ 0
- SPOT peptide array binding signal intensity (ScLsb1): 0.25
- SPOT peptide array binding signal intensity (ScLsb2): ≤ 0
- SPOT peptide array binding signal intensity (ScLsb3): ≤ 0
- SPOT peptide array binding signal intensity (ScLsb4): ≤ 0
- SPOT peptide array binding signal intensity (ScMyo3): 160
- SPOT peptide array binding signal intensity (ScMyo5): 112
- SPOT peptide array binding signal intensity (ScNbp2): 3.5
- SPOT peptide array binding signal intensity (ScPex13): 0.75
- SPOT peptide array binding signal intensity (ScRvs167): 1.5
- SPOT peptide array binding signal intensity (ScSho1): 2.5
- SPOT peptide array binding signal intensity (ScSla1-D1-D2): ≤ 0
- SPOT peptide array binding signal intensity (ScSla1-D3): 4
- SPOT peptide array binding signal intensity (SpAbp1-D1): ≤ 0
- SPOT peptide array binding signal intensity (SpBbc1): 2
- SPOT peptide array binding signal intensity (SpBzz1-D1): 240
- SPOT peptide array binding signal intensity (SpBzz1-D2): 6.25
- SPOT peptide array binding signal intensity (SpCyk3): 0.5
- SPOT peptide array binding signal intensity (SpHof1): 1
- SPOT peptide array binding signal intensity (SpHof1-2): ≤ 0
- SPOT peptide array binding signal intensity (SpHof1-3): ≤ 0
- SPOT peptide array binding signal intensity (SpHse1): ≤ 0
- SPOT peptide array binding signal intensity (SpLsb1): 0.5
- SPOT peptide array binding signal intensity (SpLsb4): ≤ 0
- SPOT peptide array binding signal intensity (SpMyo1): 215
- SPOT peptide array binding signal intensity (SpNbp2): 14.5
- SPOT peptide array binding signal intensity (SpPex13): ≤ 0
- SPOT peptide array binding signal intensity (SpRvs167): ≤ 0
- SPOT peptide array binding signal intensity (SpSla1-D1-D2): 2
- SPOT peptide array binding signal intensity (SpSla1-D3): 1

B2: unnamed (peptide)
chain: RKNRAPPQRPRFNRD
- SPOT peptide array binding signal intensity (CaNbp2): 1750
- SPOT peptide array binding signal intensity (CaRvs167): 31.5
- SPOT peptide array binding signal intensity (CaRvs167-3): 53
- SPOT peptide array binding signal intensity (CaSho1): 423
- SPOT peptide array binding signal intensity (CaSla1-D1-D2): 1480
- SPOT peptide array binding signal intensity (CaSla1-D3): 15
- SPOT peptide array binding signal intensity (ScAbp1): 153
- SPOT peptide array binding signal intensity (ScBbc1): 338
- SPOT peptide array binding signal intensity (ScBem1-D1): 26
- SPOT peptide array binding signal intensity (ScBzz1-D1): 162
- SPOT peptide array binding signal intensity (ScBzz1-D2): 16.5
- SPOT peptide array binding signal intensity (ScCyk3): 138
- SPOT peptide array binding signal intensity (ScFus1): 293
- SPOT peptide array binding signal intensity (ScHof1): 1.5
- SPOT peptide array binding signal intensity (ScHse1): 1230
- SPOT peptide array binding signal intensity (ScLsb1): 248
- SPOT peptide array binding signal intensity (ScLsb2): 119
- SPOT peptide array binding signal intensity (ScLsb3): 1430
- SPOT peptide array binding signal intensity (ScLsb4): 53
- SPOT peptide array binding signal intensity (ScMyo3): 22
- SPOT peptide array binding signal intensity (ScMyo5): 14.5
- SPOT peptide array binding signal intensity (ScNbp2): 4260
- SPOT peptide array binding signal intensity (ScPex13): 88.8
- SPOT peptide array binding signal intensity (ScRvs167): 238
- SPOT peptide array binding signal intensity (ScSho1): 845
- SPOT peptide array binding signal intensity (ScSla1-D1-D2): 1900
- SPOT peptide array binding signal intensity (ScSla1-D3): 49
- SPOT peptide array binding signal intensity (SpAbp1-D1): 917
- SPOT peptide array binding signal intensity (SpBbc1): 54
- SPOT peptide array binding signal intensity (SpBzz1-D1): 853
- SPOT peptide array binding signal intensity (SpBzz1-D2): 9.75
- SPOT peptide array binding signal intensity (SpCyk3): 10
- SPOT peptide array binding signal intensity (SpHof1): 285
- SPOT peptide array binding signal intensity (SpHof1-2): 16.2
- SPOT peptide array binding signal intensity (SpHof1-3): 360
- SPOT peptide array binding signal intensity (SpHse1): 367
- SPOT peptide array binding signal intensity (SpLsb1): 154
- SPOT peptide array binding signal intensity (SpLsb4): 793
- SPOT peptide array binding signal intensity (SpMyo1): 15.5
- SPOT peptide array binding signal intensity (SpNbp2): 726
- SPOT peptide array binding signal intensity (SpPex13): 30
- SPOT peptide array binding signal intensity (SpRvs167): 98.7
- SPOT peptide array binding signal intensity (SpSla1-D1-D2): 61
- SPOT peptide array binding signal intensity (SpSla1-D3): 7.5
